# Reference: PubChem BioAssay (EPA / NIEHS)
# Values joined by “and” are separate entries in the source; they are usually repeats but may differ in a detail not shown here. Equal entries are not always repeated. Records with an inconclusive call do not appear. Active and inactive are the calls of the source. How the source made its calls: active means hit-call score of the fitted dose curve at least 0.9, where 1 is the maximum; inconclusive means response in the unintended direction; inactive means score below 0.9.
# How the values were obtained:
# AR (gene 367) [1] = molecular target: AR (gene 367) (UniProt P10275); test: ACEA_AR_agonist_80hr: ACEA Biosciences xCELLigence Real-Time Cell Analysis on Androgen Receptor Agonism for Proliferation (AID 2283783);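 further: hits increase impedance growth signal above DMSO baseline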
# AR (gene 367), sequence (P10275 whole entry, looked up): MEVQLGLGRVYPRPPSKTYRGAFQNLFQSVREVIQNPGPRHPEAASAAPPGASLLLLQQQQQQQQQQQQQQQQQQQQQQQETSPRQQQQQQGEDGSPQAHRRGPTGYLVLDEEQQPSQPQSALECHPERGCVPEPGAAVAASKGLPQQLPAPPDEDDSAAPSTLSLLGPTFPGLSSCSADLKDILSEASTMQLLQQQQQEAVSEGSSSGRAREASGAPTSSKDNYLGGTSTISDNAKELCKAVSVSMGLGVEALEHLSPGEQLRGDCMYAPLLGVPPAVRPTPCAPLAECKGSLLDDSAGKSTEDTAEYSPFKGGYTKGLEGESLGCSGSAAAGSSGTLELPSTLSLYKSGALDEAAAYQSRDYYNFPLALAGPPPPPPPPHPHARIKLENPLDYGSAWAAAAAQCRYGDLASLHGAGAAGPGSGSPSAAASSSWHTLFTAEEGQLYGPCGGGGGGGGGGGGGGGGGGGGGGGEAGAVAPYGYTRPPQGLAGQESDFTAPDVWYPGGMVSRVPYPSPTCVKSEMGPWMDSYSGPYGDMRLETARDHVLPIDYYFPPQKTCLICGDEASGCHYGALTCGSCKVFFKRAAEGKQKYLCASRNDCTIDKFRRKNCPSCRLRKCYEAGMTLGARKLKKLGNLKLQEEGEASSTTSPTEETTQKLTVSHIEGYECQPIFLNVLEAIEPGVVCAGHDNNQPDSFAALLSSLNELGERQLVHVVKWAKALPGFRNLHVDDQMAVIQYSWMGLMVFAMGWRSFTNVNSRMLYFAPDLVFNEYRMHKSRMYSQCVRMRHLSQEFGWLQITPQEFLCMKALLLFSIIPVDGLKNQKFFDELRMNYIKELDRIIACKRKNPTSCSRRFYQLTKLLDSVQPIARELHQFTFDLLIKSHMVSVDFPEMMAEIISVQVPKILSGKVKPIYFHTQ
# Method in brief: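 22Rv1 human prostate cancer cells were seeded after preconditioning in assay medium and monitored overnight, then dosed in an eight-point 1:4 dilution series from 100 uM (≤0.5% DMSO). Impedance-based growth was read at 80 h, gain-of-signal versus DMSO.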
# [2] = STM_H9_NormalizedViability: Cytotoxicity Assessment at 120 hours in the Stemina devTOX quickPredict H9 human embryonic stem cell (hESC)-based Assay (AID 2283784)
# Method in brief: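 Undifferentiated H9 hESCs kept pluripotent were exposed to compound, with media and chemical replaced every 24h. CellTiter-Fluor protease-substrate fluorescence was background-corrected and normalized per plate to the 0.1% DMSO vehicle; signal loss indicates reduced viability.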
# AR (gene 367) [3] = molecular target: AR (gene 367) (UniProt P10275); test: ACEA_AR_antagonist_80hr: ACEA Biosciences xCELLigence Real-Time Cell Analysis on Androgen Receptor Antagonism for Proliferation (AID 2283787);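 further: hits lower the impedance growth signal relative to DMSO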
# Method in brief: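 Impedance readout (RT-CES), 80 h post-dose; loss-of-signal vs DMSO baseline. 22Rv1 cells in assay medium. Compounds: 8-pt 1:4 series, max 100 uM final, up to 0.5% DMSO; n = 2.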
# [4] = test system: turtle Estrogen Receptor (ESR1), gene 101933533; test: ATG_trERa_XSP1: Attagene TRANS-FACTORIAL Multi-Species (XSP1) HepG2 Assay for turtle Estrogen Receptor (ESR1) (AID 2283781)
# Method in brief: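 HepG2 cells transiently transfected with GAL4-UAS reporter units and chimeric NR-Gal4 constructs, dosed for 24 h with 3 nM 6-alpha-fluorotestosterone present. Reporter mRNA was quantified by RT-PCR, fluorescent labelling and capillary electrophoresis, with gain of signal fitted relative to DMSO.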
# [5] = molecular target: GAL4 Transcription Factor (Internal Marker), GAL4 (gene 855828) (UniProt P04386); test: ATG_GAL4_XSP1: Attagene TRANS-FACTORIAL Multi-Species (XSP1) HepG2 Assay for GAL4 Transcription Factor (Internal Marker) (AID 2283789)
# GAL4 Transcription Factor (Internal Marker), GAL4 (gene 855828), sequence (P04386 whole entry, looked up, the tested form may be a part): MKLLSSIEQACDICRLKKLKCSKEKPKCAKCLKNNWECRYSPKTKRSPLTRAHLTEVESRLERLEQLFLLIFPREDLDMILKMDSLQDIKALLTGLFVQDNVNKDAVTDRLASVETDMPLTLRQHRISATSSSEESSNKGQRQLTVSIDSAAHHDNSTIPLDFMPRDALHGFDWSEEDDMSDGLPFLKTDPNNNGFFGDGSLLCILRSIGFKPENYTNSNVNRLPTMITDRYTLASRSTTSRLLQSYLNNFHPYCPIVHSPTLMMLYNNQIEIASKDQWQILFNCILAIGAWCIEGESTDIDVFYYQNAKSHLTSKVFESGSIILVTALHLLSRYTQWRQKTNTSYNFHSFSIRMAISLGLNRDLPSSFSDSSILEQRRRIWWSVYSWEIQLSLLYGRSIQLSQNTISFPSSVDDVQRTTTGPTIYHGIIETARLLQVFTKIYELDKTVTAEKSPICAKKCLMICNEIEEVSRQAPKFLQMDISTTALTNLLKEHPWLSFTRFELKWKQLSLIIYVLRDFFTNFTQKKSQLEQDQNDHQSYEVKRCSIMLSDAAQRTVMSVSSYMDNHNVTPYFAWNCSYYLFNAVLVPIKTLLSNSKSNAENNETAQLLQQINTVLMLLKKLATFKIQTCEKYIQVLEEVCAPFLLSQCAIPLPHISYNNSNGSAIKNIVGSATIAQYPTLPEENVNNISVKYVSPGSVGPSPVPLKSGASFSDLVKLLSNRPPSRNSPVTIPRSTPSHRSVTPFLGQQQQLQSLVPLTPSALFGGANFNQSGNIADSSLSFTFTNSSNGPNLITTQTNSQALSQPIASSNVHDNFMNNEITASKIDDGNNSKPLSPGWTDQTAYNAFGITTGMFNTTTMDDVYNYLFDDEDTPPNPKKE
# Method in brief: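 HepG2 cells transiently transfected with multiplexed GAL4-UAS reporter units were exposed for 24 h with 3 nM 6-alpha-fluorotestosterone present. Reporter mRNA was quantified by RT-PCR, FAM labelling, HpaI digestion and capillary electrophoresis; background-control readout, gain-of-signal versus DMSO.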
# [6] = ATG_M_06_XSP1: Attagene TRANS-FACTORIAL Multi-Species (XSP1) HepG2 Assay for M06 Transcription Factor (Internal Marker) (AID 2283790)
# Method in brief: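 Transfected HepG2 multi-reporter system treated 24 h in the presence of 3 nM 6-alpha-fluorotestosterone. The M06 internal marker transcript was quantified by RT-PCR with capillary electrophoresis as a background control, and gain of signal was scored versus DMSO.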
# [7] = ATG_M_61_XSP1: Attagene TRANS-FACTORIAL Multi-Species (XSP1) HepG2 Assay for M61 Transcription Factor (Internal Marker) (AID 2283797)
# Method in brief: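 HepG2 cells transiently transfected with multiplexed GAL4-driven reporter units, dosed 24 h with 3 nM 6-alpha-fluorotestosterone present. Reporter mRNA quantified by RT-PCR, 6-FAM labelling, HpaI digestion and capillary electrophoresis; internal-marker background control, gain of signal versus DMSO.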
# [8] = ATG_M_32_XSP1: Attagene TRANS-FACTORIAL Multi-Species (XSP1) HepG2 Assay for M32 Transcription Factor (Internal Marker) (AID 2283799)
# Method in brief: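 HepG2 cells transiently transfected with multi-species TRANS reporter units, dosed 24 h with 3 nM 6-alpha-fluorotestosterone present. Internal-marker reporter mRNA quantified by RT-PCR and capillary electrophoresis; positive-direction fit versus DMSO.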
# [9] = molecular target: mouse Peroxisome Proliferator-activated Receptor gamma (PPARg), Pparg (gene 19016) (UniProt P37238); test: ATG_mPPARg_XSP1: Attagene TRANS-FACTORIAL Multi-Species (XSP1) HepG2 Assay for mouse Peroxisome Proliferator-activated Receptor gamma (PPARg) (AID 2283802)
# mouse Peroxisome Proliferator-activated Receptor gamma (PPARg), Pparg (gene 19016), sequence (P37238 whole entry, looked up, the tested form may be a part): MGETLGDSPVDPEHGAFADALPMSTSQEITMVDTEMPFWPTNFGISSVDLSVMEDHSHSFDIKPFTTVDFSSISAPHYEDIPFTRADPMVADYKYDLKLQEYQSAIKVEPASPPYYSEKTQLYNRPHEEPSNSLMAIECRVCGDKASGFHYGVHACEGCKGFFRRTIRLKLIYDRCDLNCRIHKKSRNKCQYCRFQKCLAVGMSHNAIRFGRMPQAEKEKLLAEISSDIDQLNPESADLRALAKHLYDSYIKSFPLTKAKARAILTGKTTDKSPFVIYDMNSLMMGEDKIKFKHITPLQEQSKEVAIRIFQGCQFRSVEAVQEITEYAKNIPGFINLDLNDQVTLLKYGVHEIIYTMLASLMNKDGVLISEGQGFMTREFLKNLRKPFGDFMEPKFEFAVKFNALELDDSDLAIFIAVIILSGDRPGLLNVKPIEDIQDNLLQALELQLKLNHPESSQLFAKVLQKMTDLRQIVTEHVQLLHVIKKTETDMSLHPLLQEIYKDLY
# Method in brief: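 HepG2 cells transiently transfected with GAL4-UAS reporter units driven by mouse PPARg–GAL4 chimera; 3 nM 6-alpha-fluorotestosterone present. After 24 h dosing, reporter mRNA quantified by RT-PCR, fluorescent labelling and capillary electrophoresis; gain of signal versus DMSO.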
# [10] = molecular target: Nuclear receptor subfamily 1 group I member 2 (Mus musculus) (UniProt O54915); test: ATG_mPXR_XSP1: Attagene TRANS-FACTORIAL Multi-Species (XSP1) HepG2 Assay for mouse Pregnane X Receptor (PXR) (AID 2283803)
# Nuclear receptor subfamily 1 group I member 2 (Mus musculus), sequence (O54915 whole entry, looked up, the tested form may be a part): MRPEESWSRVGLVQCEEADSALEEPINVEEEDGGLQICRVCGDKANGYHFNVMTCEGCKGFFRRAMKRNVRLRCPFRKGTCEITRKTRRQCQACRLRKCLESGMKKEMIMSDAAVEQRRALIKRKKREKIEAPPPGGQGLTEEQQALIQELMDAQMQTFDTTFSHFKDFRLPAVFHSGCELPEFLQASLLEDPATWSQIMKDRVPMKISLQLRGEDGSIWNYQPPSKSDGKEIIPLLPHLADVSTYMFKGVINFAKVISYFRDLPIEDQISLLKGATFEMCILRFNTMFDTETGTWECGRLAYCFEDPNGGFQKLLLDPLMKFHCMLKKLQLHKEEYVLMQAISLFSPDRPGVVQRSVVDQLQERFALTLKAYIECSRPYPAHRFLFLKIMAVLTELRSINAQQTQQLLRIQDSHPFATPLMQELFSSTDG
# Method in brief: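 Transiently transfected HepG2 cells expressing a receptor-Gal4 chimera drive a GAL4-UAS reporter; 3 nM 6-alpha-fluorotestosterone included. Reporter mRNA read 24 h post-dose by RT-PCR and capillary electrophoresis; gain of signal relative to DMSO.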
# [11] = molecular target: frog Thyroid hormone Receptor alpha (TRa), thra-a (gene 397942) (UniProt P15204); test: ATG_frTRa_XSP1: Attagene TRANS-FACTORIAL Multi-Species (XSP1) HepG2 Assay for frog Thyroid hormone Receptor alpha (TRa) (AID 2283804)
# frog Thyroid hormone Receptor alpha (TRa), thra-a (gene 397942), sequence (P15204 whole entry, looked up, the tested form may be a part): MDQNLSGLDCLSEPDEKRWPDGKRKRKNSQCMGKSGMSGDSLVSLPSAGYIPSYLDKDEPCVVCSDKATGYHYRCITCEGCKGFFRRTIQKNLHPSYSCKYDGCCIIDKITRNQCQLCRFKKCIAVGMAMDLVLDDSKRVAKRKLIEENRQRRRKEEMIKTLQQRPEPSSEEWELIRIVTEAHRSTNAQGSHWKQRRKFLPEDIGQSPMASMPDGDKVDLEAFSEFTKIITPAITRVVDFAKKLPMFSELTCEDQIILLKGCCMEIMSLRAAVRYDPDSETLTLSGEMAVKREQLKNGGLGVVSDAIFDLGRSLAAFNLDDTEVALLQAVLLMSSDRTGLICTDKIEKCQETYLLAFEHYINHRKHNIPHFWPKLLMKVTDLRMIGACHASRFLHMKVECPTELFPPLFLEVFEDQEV
# Method in brief: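 HepG2 cells transiently transfected with frog TRa-GAL4 chimeric reporter units, dosed 24 hr with 3 nM 6-alpha-fluorotestosterone present; reporter mRNA quantified by RT-PCR, fluorescent labelling and capillary electrophoresis, gain of signal versus DMSO.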
# [12] = molecular target: human Thyroid hormone Receptor alpha (TRa), THRA (gene 7067) (UniProt P10827); test: ATG_hTRa_XSP1: Attagene TRANS-FACTORIAL Multi-Species (XSP1) HepG2 Assay for human Thyroid hormone Receptor alpha (TRa) (AID 2283805)
# human Thyroid hormone Receptor alpha (TRa), THRA (gene 7067), sequence (P10827 whole entry, looked up, the tested form may be a part): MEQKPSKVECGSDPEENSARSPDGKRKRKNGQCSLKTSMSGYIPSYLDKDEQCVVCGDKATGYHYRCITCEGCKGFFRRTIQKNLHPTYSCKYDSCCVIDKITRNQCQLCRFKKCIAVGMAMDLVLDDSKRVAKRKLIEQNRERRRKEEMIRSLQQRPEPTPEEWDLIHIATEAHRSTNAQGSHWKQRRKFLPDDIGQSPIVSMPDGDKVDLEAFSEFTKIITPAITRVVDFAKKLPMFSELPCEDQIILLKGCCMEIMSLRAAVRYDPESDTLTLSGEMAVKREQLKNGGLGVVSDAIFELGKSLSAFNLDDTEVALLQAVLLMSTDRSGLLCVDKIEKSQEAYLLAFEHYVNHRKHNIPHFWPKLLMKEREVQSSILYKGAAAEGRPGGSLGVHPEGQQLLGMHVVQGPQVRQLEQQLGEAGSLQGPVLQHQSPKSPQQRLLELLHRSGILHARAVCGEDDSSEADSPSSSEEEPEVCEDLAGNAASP
# Method in brief: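 HepG2 cells transiently transfected with GAL4-UAS reporter units expressing chimeric NR-Gal4 proteins, dosed 24 hours with 3 nM 6-alpha-fluorotestosterone present. Reporter mRNA measured by RT-PCR and capillary electrophoresis; gain of signal fitted versus DMSO.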
# [13] = test system: turtle Thyroid Hormone Receptor, alpha (TRa), gene 101949057; test: ATG_trTRa_XSP1: Attagene TRANS-FACTORIAL Multi-Species (XSP1) HepG2 Assay for turtle Thyroid Hormone Receptor, alpha (TRa) (AID 2283806)
# Method in brief: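 HepG2 cells transiently transfected with GAL4-UAS reporter units and chimeric receptor-Gal4 constructs, with 3 nM 6-alpha-fluorotestosterone present. Reporter mRNA was quantified 24 h after dosing by RT-PCR, 6-FAM labelling and capillary electrophoresis; gain of signal versus DMSO.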
# [14] = molecular target: zebrafish Thyroid Hormone Receptor alpha (TRa), thraa (gene 30670) (UniProt Q98867); test: ATG_zfTRa_XSP1: Attagene TRANS-FACTORIAL Multi-Species (XSP1) HepG2 Assay for zebrafish Thyroid Hormone Receptor alpha (TRa) (AID 2283807)
# zebrafish Thyroid Hormone Receptor alpha (TRa), thraa (gene 30670), sequence (Q98867 whole entry, looked up, the tested form may be a part): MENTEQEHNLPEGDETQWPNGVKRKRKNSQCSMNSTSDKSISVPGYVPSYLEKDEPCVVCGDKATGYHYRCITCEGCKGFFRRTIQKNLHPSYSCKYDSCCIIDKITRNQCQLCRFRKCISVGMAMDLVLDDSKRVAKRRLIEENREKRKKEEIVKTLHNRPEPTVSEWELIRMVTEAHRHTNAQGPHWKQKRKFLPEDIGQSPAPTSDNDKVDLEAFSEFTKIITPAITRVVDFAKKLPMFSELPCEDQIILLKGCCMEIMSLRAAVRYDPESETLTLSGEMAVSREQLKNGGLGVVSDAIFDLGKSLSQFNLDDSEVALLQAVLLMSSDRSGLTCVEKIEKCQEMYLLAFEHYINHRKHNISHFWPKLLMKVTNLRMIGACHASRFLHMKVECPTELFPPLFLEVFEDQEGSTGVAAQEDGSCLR
# Method in brief: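 HepG2 cells transiently transfected with GAL4-UAS reporter units including a zebrafish TRa–Gal4 chimera, dosed 24 h with 3 nM 6-alpha-fluorotestosterone present. Reporter mRNA quantified by RT-PCR and capillary electrophoresis; gain versus DMSO.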
# [15] = molecular target: Estrogen receptor beta (Homo sapiens) (UniProt Q92731); test: ATG_hERb_XSP1: Attagene TRANS-FACTORIAL Multi-Species (XSP1) HepG2 Assay for human Estrogen Receptor (ESR2) (AID 2283788)
# Method in brief: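 Read-out: reporter mRNA induction by RT-PCR, HpaI digestion and capillary electrophoresis fluorescence, fitted in positive direction relative to DMSO baseline. Human liver HepG2 cells expressing ERβ-Gal4 fusion, dosed 24 h, medium containing 3 nM 6-alpha-fluorotestosterone.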
# [16] = ATG_M_19_XSP1: Attagene TRANS-FACTORIAL Multi-Species (XSP1) HepG2 Assay for M19 Transcription Factor (Internal Marker) (AID 2283798)
# Method in brief: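 HepG2 cells transiently transfected with multiplexed GAL4-UAS reporter units, dosed 24 h with 3 nM 6-alpha-fluorotestosterone present for partial AR stimulation. Reporter mRNA measured by RT-PCR with capillary electrophoresis; gain-of-signal fitted relative to DMSO.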
# [17] = molecular target: Peroxisome proliferator-activated receptor gamma (Homo sapiens) (UniProt P37231); test: ATG_hPPARg_XSP1: Attagene TRANS-FACTORIAL Multi-Species (XSP1) HepG2 Assay for human Peroxisome Proliferator-activated Receptor gamma (PPARg) (AID 2283800)
# Peroxisome proliferator-activated receptor gamma (Homo sapiens), sequence (P37231 whole entry, looked up, the tested form may be a part): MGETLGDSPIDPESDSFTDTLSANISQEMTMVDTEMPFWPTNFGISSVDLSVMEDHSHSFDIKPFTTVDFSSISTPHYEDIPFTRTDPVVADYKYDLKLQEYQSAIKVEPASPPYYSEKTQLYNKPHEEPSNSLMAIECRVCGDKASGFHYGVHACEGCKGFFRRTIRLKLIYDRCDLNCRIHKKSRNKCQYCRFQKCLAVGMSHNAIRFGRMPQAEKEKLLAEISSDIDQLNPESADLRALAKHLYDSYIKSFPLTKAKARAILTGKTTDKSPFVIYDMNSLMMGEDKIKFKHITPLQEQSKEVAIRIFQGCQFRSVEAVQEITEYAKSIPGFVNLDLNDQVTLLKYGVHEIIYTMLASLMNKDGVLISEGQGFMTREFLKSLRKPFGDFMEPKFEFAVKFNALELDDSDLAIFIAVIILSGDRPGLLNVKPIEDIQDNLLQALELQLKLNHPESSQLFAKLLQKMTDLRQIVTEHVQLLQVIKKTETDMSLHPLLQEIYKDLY
# Method in brief: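 HepG2 cells transiently transfected with GAL4-UAS reporter units carrying chimeric NR-Gal4 proteins; 3 nM 6-alpha-fluorotestosterone present. After 24 h dosing, reporter mRNA quantified by RT-PCR and capillary electrophoresis; gain of signal relative to DMSO.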
smiles,measurement,setting,value
CCNc1nc(NC(C)C)nc(SC)n1,outcome,AR (gene 367) [1],inactive
same,outcome,[2],inactive
same,outcome,AR (gene 367) [3],inactive
C1CC2OC2CC1C1CO1 (stereo not drawn),AC50,[2],74.5 µM (active)
O=C(N[C@H]1CN2CCC1CC2)c1cc2ccoc2cn1,outcome,AR (gene 367) [1],inactive
same,AC50,AR (gene 367) [3],33.1 µM (active)
CCC(C)c1cc([N+](=O)[O-])cc([N+](=O)[O-])c1O (stereo not drawn),outcome,[2],inactive
Oc1ccc(C(c2ccc(O)cc2)(C(F)(F)F)C(F)(F)F)cc1,AC50,[4],109 nM (active) and 71.2 nM (active)
same,outcome,[2],inactive
same,outcome,[5],inactive
same,outcome,[6],inactive
same,outcome,[7],inactive
same,outcome,[8],inactive
same,AC50,[9],33.4 µM (active)
same,outcome,[10],inactive
same,outcome,[11],inactive
same,outcome,[12],inactive
same,outcome,[13],inactive
same,outcome,[14],inactive
CCC(=O)O[C@H]1CC[C@H]2[C@@H]3CCC4=CC(=O)CC[C@]4(C)[C@H]3CC[C@]12C,AC50,AR (gene 367) [1],0.207 nM (active) and 0.285 nM (active) and 0.61 nM (active)
same,AC50,[2],28.6 µM (active)
Clc1ccc(C(Cl)(Cl)Cl)cc1,AC50,[2],83.6 µM (active)
Clc1ccc(C(c2ccccc2Cl)C(Cl)(Cl)Cl)cc1 (stereo not drawn),AC50,[4],713 nM (active)
same,AC50,[2],88.7 µM (active)
same,outcome,[15],inactive
same,outcome,[5],inactive
same,outcome,[16],inactive
same,outcome,[8],inactive
same,outcome,[17],inactive
same,AC50,[10],2.03 µM (active)
same,outcome,[12],inactive
same,outcome,[13],inactive
same,outcome,[14],inactive
